Assay [1] concerns HaCat. Briefly: Cytotoxic Profiling of Annotated Libraries Using Quantitative High-Throughput Screening (AID 1296008). Further: nearly all actives have a fitted effect of over 60% in size. Further: potency means the concentration at half of the fitted maximal effect. On max response: on the % scale 0 is the no-effect control and ±100 the full control effect. The note with it: Five cell lines viability, CellTiter-Glo ATP luminescence, 48-72 h; max response: active compounds read low. The method, boiled down: (§1)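 Cells exposed to compounds for 48 or 72 hr at 37 degrees Celsius. Viability read as ATP-coupled luminescence with CellTiter-Glo after 10 min at room temperature.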
Background: Cellular ATP, detected with luciferase, serves as a proxy for viable cell number.

The next assay has as its system KB-3-1. The assay is described as above. The note with it: Five cell lines viability, CellTiter-Glo ATP luminescence, 48-72 h; max response: active compounds read low. The method, boiled down:
as §1

The test system of assay [2] is HACAT. Briefly: qHTS assay to identify novel small-molecules to repurpose for Merkel cell carcinoma treatment (AID 1296009). Further: nearly all actives have a fitted effect of over 60% in size. The note with it: MCC and control cell lines, CellTiter-Glo viability, 72 h; at 44.8 µM (top of the series) unless noted. An outline of the steps:
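CellTiter-Glo luminescence after 72 hr compound exposure at 37 degree celsius gave cell viability. Libraries NPC and MIPE were run as 8- and 11-point dose responses; RLUs normalized to DMSO (negative) and no-cell (cytotoxicity) controls.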

For the next assay, the system named is C33A. Briefly: Primary qHTS to identify gynecologic anti-cancer compounds using libraries of approved drugs and bioactive compounds (AID 1345084). Further: nearly all actives have a fitted effect of over 55% in size. Further: potency means the concentration at half of the fitted maximal effect. The note with it: Gynecologic cancer cell panel viability, ATPlite luminescence, 48 h; series mostly up to 57.5 µM. The method, boiled down: (§2)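 Cells, 1,000 per well, plated 16 h, then exposed 48 h at 37 C to compounds. Viability by ATPlite luminescence after 15 min at room temperature.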
A general note: Quantitative high-throughput screening tests each substance at several concentrations.

For another assay, the system named is CAOV3. The assay is described as above. The settings on record: Gynecologic cancer cell panel viability, ATPlite luminescence, 48 h; series mostly up to 57.5 µM. An outline of the steps:
as §2

The test system of another assay is CASKI. Described as above. The note with it: Gynecologic cancer cell panel viability, ATPlite luminescence, 48 h; series mostly up to 57.5 µM. An outline of the steps: as §2
In another assay the test system is Es-2. The description is as above. The note with it: Gynecologic cancer cell panel viability, ATPlite luminescence, 48 h; series mostly up to 57.5 µM. An outline of the steps: as §2
In another assay the test system is HeLa. The assay is described as above. The settings on record: Gynecologic cancer cell panel viability, ATPlite luminescence, 48 h; series mostly up to 57.5 µM. The method, boiled down: as §2
The next assay deals with Hek293T. The assay is described as above. The settings on record: Gynecologic cancer cell panel viability, ATPlite luminescence, 48 h, control line for the selectivity index; series mostly up to 57.5 µM. The method, boiled down: as §2
The subject of another assay is JEG-3. The description is as above. The note with it: Gynecologic cancer cell panel viability, ATPlite luminescence, 48 h; series mostly up to 57.5 µM. An outline of the steps:
as §2

For the next assay, the system named is OV90. The assay is described as above. The note with it: Gynecologic cancer cell panel viability, ATPlite luminescence, 48 h; series mostly up to 57.5 µM. An outline of the steps:
as §2

Another assay deals with PA-1. Described as above. The settings on record: Gynecologic cancer cell panel viability, ATPlite luminescence, 48 h; series mostly up to 57.5 µM. The method, boiled down:
as §2

In a further assay the test system is NIH3T3. Briefly: Cytotoxic Profiling of Annotated Libraries Using Quantitative High-Throughput Screening (AID 1296008). Further: nearly all actives have a fitted effect of over 60% in size. Further: potency means the concentration at half of the fitted maximal effect. On max response: on the % scale 0 is the no-effect control and ±100 the full control effect. The note with it: Five cell lines viability, CellTiter-Glo ATP luminescence, 48-72 h; max response: active compounds read low. An outline of the steps: as §1

Molecules are shown by their SMILES. Results filed as inconclusive are left out. Values without a mark were called inactive. Activity calls are given as the source filed them. The call rests on the fitted dose curve; in most records, active means well fitted curve in the direction sought with a large enough effect; inconclusive means small, poorly fitted or top-dose-only effect, or another doubt; inactive means no such curve, though single readings can be large; an effect the other way counts as inactive or inconclusive.

Consider `CC[C@H]1OC(=O)[C@H](C)[C@@H](O[C@H]2C[C@@](C)(OC)[C@@H](O)[C@H](C)O2)[C@H](C)[C@@H](O[C@H]2O[C@H](C)C[C@H](N(C)C)[C@H]2O)[C@](C)(O)C[C@@H](C)C(=O)[C@H](C)[C@@H](O)[C@]1(C)O`, for which, in the assay on HaCat [1], the outcome was inactive. Moreover, the max response with KB-3-1 was 8.4%. Also, the outcome with HACAT [2] was “inactive [at 17.4 µM]”. Besides, the Potency result in the assay with C33A, in the assay with CAOV3, with CASKI, in the assay on Es-2, in the assay on HeLa and with Hek293T was “inactive” throughout. In addition, the Potency result in the assay with JEG-3, in the assay with OV90 and with PA-1 was “inactive” throughout.
With `Cc1cc2sc(NC(=O)Cc3ccccc3)nc2cc1Cl`, the max response with HaCat [1] was -26.8%; in the assay with KB-3-1, 3.53%; in the assay with NIH3T3, 0.0198%. For the same compound, the Potency entry in the assay with C33A, in the assay with CASKI, with Es-2, in the assay with HeLa, in the assay on Hek293T and in the assay with JEG-3 was “inactive” throughout. Besides, the Potency result in the assay with OV90 and in the assay with PA-1 was “inactive” throughout.
On to `COc1cc(N2CCOCC2)ccc1NC(=O)c1csc(-c2cccnc2)n1`, for which the max response in the assay on HaCat [1] is -49.6%; with KB-3-1, 1.64%. Moreover, the Potency in the assay with NIH3T3 was 10.3 µM (active). The Potency entry in the assay with C33A, in the assay on CASKI, in the assay with Es-2, in the assay with HeLa, in the assay with Hek293T and in the assay with JEG-3 was “inactive” each time.
As for `C/C=C(\C)[C@@H]1C(C)=C[C@@H]2[C@H]([C@@H]1/C=C/C=C/C(=O)O)[C@@H](C)CC[C@@H]2O`, the result in the assay on HaCat [1] and with HACAT [2] was inactive. Moreover, in the assay on KB-3-1, the Potency was 8.05 µM (active). Moreover, the Potency entry in the assay with C33A is “inactive”.
As to `COc1cc2ncnc(Nc3ccc(O)c(Br)c3)c2cc1OC`, the results for the Potency in the assay with HaCat [1] and in the assay on NIH3T3 were 3.66 µM (active) and 11.6 µM (active), respectively. Further, in the assay with KB-3-1, the max response is 0.483%. The Potency result in the assay on C33A, in the assay with CAOV3, in the assay with Es-2, in the assay on HeLa, with Hek293T and with JEG-3 was “inactive” in each case. Also, in the assay with OV90, the Potency entry is “inactive”.
Turning to `OC1CCC(Nc2nc(-c3ccccc3)nc3[nH]ccc23)CC1` (stereo not given), the max response was -12.5% with HaCat [1], 7.97% with KB-3-1 and -18.3% in the assay with NIH3T3. In addition, the Potency entry with C33A, in the assay on CAOV3, in the assay with Es-2, with HeLa, in the assay with Hek293T and with JEG-3 was “inactive” each time. In addition, the Potency entry in the assay on OV90 and in the assay on PA-1 was “inactive” in each case.
Regarding `O=C(C1CCCCC1)N(CCN1CCN(c2ccccc2O)CC1)c1ccccn1`, the result in the assay with HaCat [1] and with HACAT [2] was inactive. Besides, the max response in the assay on KB-3-1 is -15.9%. Moreover, the Potency result with C33A, with CAOV3, in the assay with Es-2, in the assay with HeLa, with Hek293T and in the assay with JEG-3 was “inactive” each time. The Potency result in the assay with OV90 and in the assay with PA-1 was “inactive” each time.
For the compound `CCCCNc1ncc2c(-c3ccc(S(=O)(=O)N4CCOCC4)cc3)nn(C3CCC(O)CC3)c2n1` (stereo not given), the Potency in the assay with HaCat [1] was 6.51 µM (active); with KB-3-1 it was 11.6 µM (active); in the assay with NIH3T3 it was 7.31 µM (active); with CAOV3, 7.94 µM (active); in the assay on HeLa, 10 µM (active). Moreover, in the assay on JEG-3, the Potency entry is “inactive”.
Consider `C=C(C(=O)O[C@H]1C/C(C)=C/CC/C(CO)=C/[C@H]2OC(=O)C(=C)[C@H]12)C(O)CO` (stereo not given in full), for which the compound was called inactive in the assay with HaCat [1] and in the assay on HACAT [2]. For the same compound, the max response with KB-3-1 was -10.8%. Further, the Potency result in the assay with C33A, in the assay with CAOV3, in the assay on CASKI, in the assay with HeLa, in the assay with Hek293T and with OV90 was “inactive” in each case. Further, in the assay on PA-1, the Potency entry is “inactive”.
Regarding `COc1ccc(Cl)c(Nc2ncnc3cc(OCC4CCN(C)CC4)c(OC)cc23)c1`, the results for the Potency in the assay with HaCat [1], with NIH3T3 and in the assay on CAOV3 were 4.11 µM (active), 7.31 µM (active) and 8.91 µM (active), respectively. For the same compound, the max response in the assay on KB-3-1 is 2.68%. Moreover, the Potency entry with Es-2, in the assay with HeLa, in the assay with Hek293T and in the assay on JEG-3 was “inactive” in each case.
Take `c1cc(NC2CCNCC2)nc(-c2cnc3ccccn23)c1`: the Potency with HaCat [1] was 3.66 µM (active); in the assay with KB-3-1, 3.26 µM (active); with NIH3T3 it was 5.8 µM (active); in the assay on CASKI, 10 µM (active); in the assay with Es-2, 17.8 µM (active); in the assay with HeLa it was 8.91 µM (active). Besides, the Potency was 11.2 µM (active) in the assay on OV90 and 20 µM (active) with PA-1. Besides, the Potency entry in the assay on JEG-3 was “inactive”.
As for `C=C(C)C(=O)O[C@H]1/C(C=O)=C\CC/C(CO)=C/[C@H]2OC(=O)C(=C)[C@@H]2[C@@H]1OC`, the outcome in the assay with HaCat [1] and in the assay on HACAT [2] was inactive. For the same compound, in the assay with KB-3-1, the max response was 9.81%. Moreover, the Potency entry in the assay with C33A, in the assay with CASKI, with Es-2, in the assay with HeLa, with Hek293T and in the assay on JEG-3 was “inactive” each time. The Potency entry in the assay with OV90 and in the assay on PA-1 was “inactive” throughout.
Turning to `CC[C@H](C(=O)Nc1ccccc1N1CCCC1)c1ccccc1`, the max response in the assay on HaCat [1] was -11.1%; in the assay with KB-3-1 it was -2.95%; with NIH3T3 it was -0.387%. Moreover, the Potency entry in the assay on C33A, in the assay on CAOV3, in the assay on CASKI, in the assay with Hek293T, with JEG-3 and in the assay with OV90 was “inactive” throughout. In the assay with PA-1, the Potency entry was “inactive”.
On to `C=C1CC[C@@H]2[C@](C)(CO)[C@H](O)CC[C@@]2(C)[C@@H]1C/C=C1/C(=O)OCC1OC(=O)/C(=C/CO)C(O)C[C@@H]1C(=C)CC[C@@H]2[C@](C)(CO)[C@H](O)CC[C@]21C` (stereo not given in full), for which the result in the assay with HaCat [1] and with KB-3-1 was inactive. The outcome in the assay with HACAT [2] is “inactive [at 17.4 µM]”. The Potency result in the assay on C33A, in the assay on CAOV3, with CASKI, in the assay with Es-2, in the assay on HeLa and in the assay on Hek293T was “inactive” throughout. In addition, the Potency entry in the assay with JEG-3, in the assay on OV90 and with PA-1 was “inactive” in each case.
In the case of `COc1ccc([C@H]2OC[C@H]3O[C@@H](O[C@H]4[C@@H]2NC[C@@H]4O)[C@H](O)[C@H]3O)cc1`, the Potency with HaCat [1] was 2.55 µM (active); in the assay with KB-3-1 it was 0.904 µM (active); with NIH3T3 it was 1.14 µM (active); in the assay with C33A, 7.08 µM (active); in the assay with CAOV3 it was 2.82 µM (active); with CASKI, 5.01 µM (active). The Potency in the assay with Es-2 was 4.47 µM (active); in the assay with Hek293T, 3.16 µM (active); in the assay on JEG-3, 5.01 µM (active); in the assay on PA-1, 5.01 µM (active).
For `O=C(NCc1ccccc1)c1ccc2c(=O)n(-c3cccc(C(F)(F)F)c3)c(=S)[nH]c2c1`, the figures for the max response in the assay with HaCat [1], in the assay with KB-3-1 and in the assay with NIH3T3 were -51.3%, -9.36% and -30.9%, respectively. The Potency result with C33A, with CASKI, in the assay on Es-2, in the assay with HeLa, with Hek293T and in the assay with JEG-3 was “inactive” in each case. The Potency result in the assay with OV90 and in the assay on PA-1 was “inactive” each time.
